# ClpP mod = qHTS Assay for Activators of ClpP; 1.9% of 340,000 active; purified B. subtilis ClpP, FRET peptide cleavage, 20 min; AID 651965, 2013; Potency, µM (highest dose often 57.5 µM), without a hit: top-dose activity change, negative = active; ATP-dependent Clp protease proteolytic subunit (Bacillus subtilis (strain 168)), P80244; active = well fitted falling curve with a large enough effect; inconclusive = small, poorly fitted or top-dose-only effect; inactive = no such curve, though single readings can be large or run the other way; also: the source files actives as falling curves though it sought activators and does not explain the sign; nearly all actives have a fitted effect of over 65% in size
#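 ClpP 10 microg/mL final, pH 8 Tris/KCl buffer with BSA, glycerol, Tween-20; compound pinned in; FRET-FV substrate; RT 20 min; Ex320/Em430; ΔFRET vs ADEP 5.8 microM, DMSO, no enzyme.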
# TDP1 inh = qHTS Assay for Inhibitors of Tyrosyl-DNA Phosphodiesterase (TDP1) | Tyrosyl-DNA phosphodiesterase 1 (Homo sapiens), Q9NUW8 | recombinant TDP1, AlphaScreen DNA substrate cleavage | Potency, µM (series often up to 130 µM), for inactives: at the highest dose activity change, negative = inhibition, hits mostly inhibitors | 0.28% of 350,000 active; also: % is scaled to controls: 0 for no effect and ±100 for the full control effect; nearly all actives have a fitted effect of over 40% in size
# Target sequence (Q9NUW8 whole entry, looked up): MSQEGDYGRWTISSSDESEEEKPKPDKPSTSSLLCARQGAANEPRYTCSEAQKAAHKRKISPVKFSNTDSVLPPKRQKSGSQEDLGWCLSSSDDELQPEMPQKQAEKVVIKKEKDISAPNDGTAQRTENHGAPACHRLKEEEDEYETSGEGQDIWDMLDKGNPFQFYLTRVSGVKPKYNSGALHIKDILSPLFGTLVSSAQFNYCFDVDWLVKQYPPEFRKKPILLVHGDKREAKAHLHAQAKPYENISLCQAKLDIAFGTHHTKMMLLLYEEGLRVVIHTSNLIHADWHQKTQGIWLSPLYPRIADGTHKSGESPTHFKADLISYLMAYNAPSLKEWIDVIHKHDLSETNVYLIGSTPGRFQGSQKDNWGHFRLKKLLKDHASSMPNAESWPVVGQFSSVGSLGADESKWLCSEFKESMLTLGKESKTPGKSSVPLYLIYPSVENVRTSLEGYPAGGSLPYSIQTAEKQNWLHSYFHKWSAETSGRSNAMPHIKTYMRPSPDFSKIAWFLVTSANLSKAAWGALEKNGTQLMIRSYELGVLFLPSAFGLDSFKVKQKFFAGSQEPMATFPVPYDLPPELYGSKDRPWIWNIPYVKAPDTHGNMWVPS
#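 AlphaScreen read-out: signal falls as enzyme removes the 3' tyrosine-FITC from a 5'-biotinylated DNA oligo (15 nM, 5 min, RT). Enzyme was E. coli-made recombinant Tdp1 at 1 nM, exposed to compound for 15 min beforehand; beads 10 ug/ml, 10 min.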
# DT40 TDP1 CPT = qHTS for Inhibitors of human tyrosyl-DNA phosphodiesterase 1 (TDP1): qHTS in cells in presence of CPT; chicken DT40 Tdp1-/-;hTDP1 cells + 20 nM CPT, ATP luminescence, 48 h; Potency, µM (top dose mostly 46.2 µM), inactives show at the top dose activity change, negative = growth inhibition, actives largely listed as inhibitors; 12% of 420,000 active; AID 686979, 2013; also: % is scaled to controls: 0 for no effect and ±100 for the full control effect; nearly all actives have a fitted effect of over 55% in size
#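 Chicken DT40 Tdp1-/- cells complemented with human TDP1, 400 cells/well, exposed to compounds plus 20 nM camptothecin for at least 48 h at 37 C; viability read as ATP content by CellTiter-Glo luminescence.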
# TDP1 cell noCPT = qHTS for Inhibitors of human tyrosyl-DNA phosphodiesterase 1 (TDP1): qHTS in cells in absence of CPT; 15% of 420,000 active; Potency, µM (highest dose often 46.2 µM), for inactives: at the top dose activity change, negative = growth inhibition, hits mostly inhibitors; DT40 Tdp1-/- hTDP1 cells, no CPT, ATP luminescence, 48 h; also: % is scaled to controls: 0 for no effect and ±100 for the full control effect; nearly all actives have a fitted effect of over 55% in size
#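 No-CPT arm: Tdp1-/-;hTDP1 DT40 cells (400/well) plus compounds, incubated ≥48 hr at 37 °C. Readout CellTiter-Glo luminescence.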
# Starred values were filed as active, the others as inactive; ? = inconclusive; . = no result shown; [ ] = dose if it differs, or a comment. This is a sample that favours compounds with a hit; in the whole collection about 17% have one here. Unless noted, calls follow the shape of the dose curve; as a rule, active = well fitted curve in the direction sought with a large enough effect; inconclusive = small, poorly fitted or top-dose-only effect, or another doubt; inactive = no such curve, though single readings can be large; an effect the other way counts as inactive or inconclusive. Potency is read from the fitted curve at half-maximal effect.
SMILES,ClpP mod,TDP1 inh,DT40 TDP1 CPT,TDP1 cell noCPT
Cc1ccc(S(=O)(=O)N(CC(=O)Nc2ccc3c(c2)OCO3)c2cc(Cl)cc(Cl)c2)cc1,0%,0%[12.3 µM],?,?
O=C(NC1CCCCC1)c1ccc(Cn2c(SCc3ccccc3F)nc3cccnc32)cc1,4%,1%,?,16µM*
Cc1ccc(S(=O)(=O)N(C)C[C@H]2OCCCC[C@@H](C)Oc3ccc(N(C)C)cc3C(=O)N([C@H](C)CO)C[C@@H]2C)cc1,-2%,.,?,21µM*
COc1ccc(C2(CNC(=O)c3cccc([N+](=O)[O-])c3)CCCCC2)cc1OC,1%,3%,16µM*,10µM*
CC(=O)N1CCC[C@H]1C(=O)NCC1Cc2cc(Cl)cc(-c3ccc4[nH]ccc4c3)c2O1 (some centres undefined),.,.,23%[9.04 µM],?
O=[N+]([O-])c1cc(C(F)(F)F)cc([N+](=O)[O-])c1NCCNC(=S)Nc1cccc(F)c1,0%,3%,?,26µM*
COC(C[C@H]1O[C@@H]1C(=O)[C@H](C)OCc1ccccc1)OC,-1%,.,?,-14%
O=C(c1ccncc1)c1ccc(NS(=O)(=O)c2ccc(Br)s2)cc1,1%,6%,16µM*,18µM*
Cc1cc(N2CCN(C)CC2)nc2ccc(NC(=S)NCCC(C)C)cc12,-29%,.,23µM*,15µM*
CC(=O)c1sc(NC(=O)C(C)C)nc1C,0%,-4%,0%,-21%
Cc1cccc(C)c1NC(=O)C(c1ccncc1)N1CCN(CCN(C)C)CC1 (centres undefined),-4%,.,11%,14%
C=Cc1ccc(Cn2c(C)c(CNCCc3ccc(OCC)cc3)c(C(=O)O)c2C)cc1,0%,5%,?,?
C[n+]1cn(Cc2cc(Cl)ccc2OC(F)F)c2ccccc21,1%,.,?,?
CCC(C)(C)n1nnnc1C(c1cc2ccc(OC)cc2[nH]c1=O)N1CCCCC1 (centres undefined),-27%,7%,?,?
Cn1c(=O)[nH]c2c(cnn2C)c1=O,1%,.,1%,0%
CSc1ncccc1C(=O)OCc1ccc([N+](=O)[O-])cc1,.,3%,4%,?
Cc1cccc(Cn2nnc3c2C(=O)c2ccccc2C3=O)c1,-2%,3%,9.2µM*,4.6µM*
Cc1cc(C)n2nc(C(=O)Nc3ccc4c(c3)CCC4)nc2n1,.,-1%,6%,-22%
Cc1cccc(NC(=O)c2ccc(S(=O)(=O)N3CCC(C)CC3)cc2)n1,-2%,0%,?,16µM*
Cc1cccc(C)c1NC(=O)c1ccc(OCc2c(C)noc2C)cc1,2%,1%,?,16µM*
COCCCn1c(=O)c2sccc2n2c(CCCC(=O)Nc3cccc(C(F)(F)F)c3)nnc12,-11%,-3%,16µM*,21µM*
O=C(Nc1ccc2c(c1)OCO2)c1cc(C2CCCCN2C(=O)CCCc2ccccc2)on1 (centres undefined),-10%,.,?,?
c1cncc(Nc2c3ccccc3nc3ccccc23)c1,2%,.,?,15µM*
CCCN1C(=O)c2ccccc2CC1(C)C(=O)NC1CCCCC1 (centres undefined),1%,-2%,-23%,-24%
CCCn1c2ccccc2c2cnn(CC(=O)NCCCOC)c(=O)c21,-1%,.,-3%,-14%
SMILES,ClpP mod,TDP1 inh,DT40 TDP1 CPT,TDP1 cell noCPT
COc1cccc(-c2cc(=O)c3ccc(OC)cc3o2)c1,.,5%,?,-27%
Cc1c(Cl)c([N+](=O)[O-])nn1CCCC(=O)Nc1c(Cl)cccc1Cl,1%,3%,?,?
CCOC(=O)c1c(C)[nH]c(C(=O)OCC(=O)c2ccc3c(c2)NC(=O)CO3)c1C,0%,.,-23%,-22%
O=C(c1ccc2c(=O)n(Cc3ccc4c(c3)OCO4)c(=S)[nH]c2c1)N1CCCCC1,0%,-8%,?,?
Cc1cccc[n+]1CC(=O)c1ccc([N+](=O)[O-])cc1,.,.,21µM*,16µM*
CCOC(=O)[C@]12CCCC=C1N(Cc1ccc(Cl)cc1Cl)C(=O)[C@H](CC(=O)N1CCN(C(=O)c3ccco3)CC1)C2,1%,.,?,16µM*
Cc1c(C=O)c2ccccn2c1C(=O)c1ccc(Cl)c([N+](=O)[O-])c1,.,0%,?,16µM*
CCOc1ccc(NC(=O)COC(=O)c2cc(S(=O)(=O)N3CCCC3)ccc2C)cc1,2%,0%,21µM*,?
COc1ccc(OC)c(N(CC(=O)Nc2ccc3c(c2)OCO3)S(=O)(=O)c2ccccc2)c1,0%,0%,26µM*,?
CCCCn1c(-c2ccc(Cl)cc2)nc2c(=O)n(C)c(=O)[nH]c21,11µM*,5%,-6%,-10%
COc1ccccc1-n1c(C)cc(/C=C2\C(=N)N3N=C(CC(=O)N4CCOCC4)SC3=NC2=O)c1C,4%,8%,18µM*,?
N#Cc1cc(-c2ccccc2)nn1-c1ccccc1,-29%,.,?,21µM*
COc1cccc(OCc2cc(C(=O)N3CCC(C(O)C(C)C)CC3)no2)c1 (centres undefined),-3%,1%,?,?
COc1cc(/C=C/C(=O)OCC(=O)NCc2ccco2)ccc1O,-3%,-3%,21µM*,16µM*
COc1ccc(C2(N3CCN(c4cc(C)ccc4C)CC3)C(=O)c3ccccc3C2=O)cc1,0%,-2%[12.3 µM],?,?
Nc1nc(=S)c2snnc2[nH]1,-2%,.,11µM*,16µM*
C=CCC1NS(=O)(=O)O[C@H](CCCC)[C@@H]1O (some centres undefined),0%,.,-16%,2%
Cc1ccc(NC(=O)CCC(=O)N2Cc3ccccc3Oc3ncccc32)cc1F,-3%,-1%,-12%,?
COc1ccc(CCNC(=O)c2ccc([N+](=O)[O-])cc2)cc1,.,0%,23µM*,?
Cc1ccccc1,.,8%,-1%,15%
Cc1nc2ccc(NC(=O)c3cc(S(=O)(=O)N(C)c4ccccc4)ccc3Cl)cc2s1,-1%,-3%,1.8µM*,1.8µM*
COC(=O)c1ccc(Oc2ccc(S(=O)(=O)N3CCCCC3)cc2N)cc1,-1%,.,?,16µM*
Nc1c(S(=O)(=O)c2cc(Cl)ccc2Cl)c2nc3ccccc3nc2n1CCN1CCOCC1,?,3%,-22%,?
N[C@@H](Cn1cc(F)c(=O)[nH]c1=O)C(=O)O,.,-12%[56.1 µM],4%,0%
CC(C)C(=O)NC(c1ccc(N(C)C)cc1)c1ccc2cccnc2c1O (centres undefined),1%,.,4µM*,5.6µM*
O=[N+]([O-])c1ccc(Sc2cccc3cccnc23)c2cccnc12,0%,8%,18µM*,26µM*
CCOc1ccccc1NC(=O)c1c(NCc2ccc(C)o2)sc2c1CCC(C)C2 (centres undefined),-12%,4%,-11%,-16%

# Screening results as filed in PubChem BioAssay.
